Measured values: PubChem BioAssay
Calls of active or inactive are those of the source.

What was measured:
[1] = small molecules captured by biotinylated probe aFSTL3 – biochemical, small-molecule microarray, fluorescence 635/667, stem cell growth factor project, primary screen (AID 1064); settings: higher = more signal;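 note: measures binding of the biotinylated anti-FSTL3 antibody to printed compounds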
[2] = binders from COS7 lysate, DM2A8 probe, primary screen, torsin A project, cell lysate, small-molecule microarray, fluorescence 635/667 (AID 1065); settings: higher = more signal, COS7 lysate expressing mutant human TOR1A
[3] = small molecules captured by biotinylated probe aFGF2 – biochemical, small-molecule microarray, fluorescence 635/667, stem cell growth factor project, primary screen (AID 1067); settings: higher = more signal;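 note: measures binding of biotinylated aFGF2 protein to printed compounds on slides; z-score merges feature fluorescence and signal-to-noise across triplicate slides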
[4] = small molecules captured by biotinylated probe aFGF10 – biochemical, small-molecule microarray, fluorescence 635/667, stem cell growth factor project, primary screen (AID 1071); settings: higher = more signal;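 note: score merges 667 nm spot intensity and signal to noise from triplicate slides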
[5] = biological target: Neurogenic locus notch homolog protein 2 (Homo sapiens) (UniProt Q04721); assay: small molecules binding Notch2 protein – biochemical, small-molecule microarray, 635 nm fluorescence, stem cell growth factors, primary screen (AID 1073); settings: higher = more signal
[6] = biological target: Pro-neuregulin-1, membrane-bound isoform (Homo sapiens) (UniProt Q02297); assay: small molecules binding neuregulin-1 protein – biochemical, small-molecule microarray, fluorescence 635/667, psychiatric disease protein project, primary screen (AID 1075); settings: NRG1 binding, 635 nm fluorescence, higher = more signal;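 note: score combines 667 nm spot fluorescence with signal to noise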
[7] = test system: Neuregulin-1 EGF-like domain; assay: small molecules binding NRG1 EGF domain – biochemical, small-molecule microarray, 635 nm fluorescence, primary screen (AID 1081); settings: higher = more signal;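 note: binding of the protein to compounds printed on small-molecule microarray slides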
[8] = FRG1 expression reporter modulators in myotubes – cell-based, C2C12 myotubes, firefly/Renilla luciferase, luminescence, FRG1 inhibition for FSHD, primary screen (AID 1084); settings: FRG1 promoter luciferase, higher = more signal, called active from +8 up or from −8 down
[9] = small molecules captured by biotinylated probe aFST – biochemical, small-molecule microarray, fluorescence 635/667, stem cell growth factor project, primary screen (AID 1086); settings: higher = more signal;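 note: score merges 667 nm fluorescence with signal-to-noise of each printed compound spot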
[10] = binders of probe aHhip on microarray, primary screen, stem cell growth factor project, biochemical, small-molecule microarray, fluorescence 635/667 (AID 1087); settings: higher = more signal;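 note: score merges spot fluorescence at 667nm with spot signal to noise ratio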
[11] = test system: PRMT1 (protein arginine N-methyltransferase 1); assay: small molecules binding arginine methyltransferase PRMT1 – biochemical, small-molecule microarray, 635 nm fluorescence, primary screen (AID 1088); settings: higher = more signal;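 note: binding of Prmt1 protein to compounds spotted on small-molecule microarray slides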
[12] = growth effects on S. cerevisiae YJM789 – YJM789 clinical isolate, OD600, 24 h, basal, primary screen (AID 1089); settings: higher = more signal, called active from +8 up or from −8 down;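 note: growth of clinical yeast isolate S. cerevisiae YJM 789 seeded 1000 cells per well; test concentration not given here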
[13] = S. pombe growth modifiers, basal conditions – strain 972, OD600, 24 h, no modulator, primary screen (AID 1090);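 note: basal condition with compound alone and no growth modifier present; test concentration not given here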; settings: S. pombe 972 growth, higher = more signal, called active from +8 up or from −8 down
[14] = budding yeast growth modifiers under rapamycin – strain BY4716, OD600, 96 h, primary screen (AID 1091); note: test concentration not given here; settings: S. cerevisiae BY4716 + rapamycin, higher = more signal, called active from +8 up or from −8 down
[15] = biological target: Torsin-1A-interacting protein 2 (Homo sapiens) (UniProt Q8NFQ8); assay: small molecules binding lysate-expressed LULL1 – cell lysate, human LULL1 lysate, 635/667 nm fluorescence, primary screen (AID 1092); settings: small-molecule microarray, hLULL1 lysate binding, 635 nm fluorescence; higher = more signal;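 note: probe is lysate of COS7 cells overexpressing human LULL1; score merges per-feature 667 nm fluorescence with signal-to-noise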
[16] = optical density change of DRC41 E. coli – strain DRC41, OD650, 24 h, E. coli filamentation project, primary screen (AID 1093);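 note: MC1000 strain lacking acrAB efflux and sulA so SOS filamentation is blocked; test concentration not given here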; settings: E. coli DRC41 growth, higher = more signal, called active from +8 up or from −8 down
[17] = probe aLefty2 binding to arrayed compounds – biochemical, biotinylated probe, 635/667 nm fluorescence, primary screen (AID 1094); settings: small-molecule microarray, higher = more signal;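 note: score merges spot fluorescence near 667 nm with spot signal-to-noise ratio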
[18] = test system: Noggin (protein binding on small-molecule microarray); assay: small molecules binding Noggin protein – biochemical, 635/667 nm fluorescence, primary screen (AID 1095); settings: 635 nm fluorescence, higher = more signal;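 note: score merges 667 nm feature fluorescence with signal to noise over triplicate slides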
[19] = biological target: Neurogenic locus notch homolog protein 3 (Homo sapiens) (UniProt Q9UM47); assay: small molecules binding NOTCH3 protein – biochemical, 635/667 nm fluorescence, primary screen (AID 1096); settings: small-molecule microarray, 635 nm fluorescence, higher = more signal
[20] = probe aEGFR binding to arrayed compounds – biochemical, biotinylated probe, 635/667 nm fluorescence, primary screen (AID 1097); settings: small-molecule microarray, higher = more signal;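 note: probe is a biotinylated anti-EGFR antibody binding compounds printed on slides; score combines fluorescence near 667 nm and signal to noise of each spot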

Neurogenic locus notch homolog protein 2 (Homo sapiens), sequence (Q04721 whole entry, looked up, canonical isoform): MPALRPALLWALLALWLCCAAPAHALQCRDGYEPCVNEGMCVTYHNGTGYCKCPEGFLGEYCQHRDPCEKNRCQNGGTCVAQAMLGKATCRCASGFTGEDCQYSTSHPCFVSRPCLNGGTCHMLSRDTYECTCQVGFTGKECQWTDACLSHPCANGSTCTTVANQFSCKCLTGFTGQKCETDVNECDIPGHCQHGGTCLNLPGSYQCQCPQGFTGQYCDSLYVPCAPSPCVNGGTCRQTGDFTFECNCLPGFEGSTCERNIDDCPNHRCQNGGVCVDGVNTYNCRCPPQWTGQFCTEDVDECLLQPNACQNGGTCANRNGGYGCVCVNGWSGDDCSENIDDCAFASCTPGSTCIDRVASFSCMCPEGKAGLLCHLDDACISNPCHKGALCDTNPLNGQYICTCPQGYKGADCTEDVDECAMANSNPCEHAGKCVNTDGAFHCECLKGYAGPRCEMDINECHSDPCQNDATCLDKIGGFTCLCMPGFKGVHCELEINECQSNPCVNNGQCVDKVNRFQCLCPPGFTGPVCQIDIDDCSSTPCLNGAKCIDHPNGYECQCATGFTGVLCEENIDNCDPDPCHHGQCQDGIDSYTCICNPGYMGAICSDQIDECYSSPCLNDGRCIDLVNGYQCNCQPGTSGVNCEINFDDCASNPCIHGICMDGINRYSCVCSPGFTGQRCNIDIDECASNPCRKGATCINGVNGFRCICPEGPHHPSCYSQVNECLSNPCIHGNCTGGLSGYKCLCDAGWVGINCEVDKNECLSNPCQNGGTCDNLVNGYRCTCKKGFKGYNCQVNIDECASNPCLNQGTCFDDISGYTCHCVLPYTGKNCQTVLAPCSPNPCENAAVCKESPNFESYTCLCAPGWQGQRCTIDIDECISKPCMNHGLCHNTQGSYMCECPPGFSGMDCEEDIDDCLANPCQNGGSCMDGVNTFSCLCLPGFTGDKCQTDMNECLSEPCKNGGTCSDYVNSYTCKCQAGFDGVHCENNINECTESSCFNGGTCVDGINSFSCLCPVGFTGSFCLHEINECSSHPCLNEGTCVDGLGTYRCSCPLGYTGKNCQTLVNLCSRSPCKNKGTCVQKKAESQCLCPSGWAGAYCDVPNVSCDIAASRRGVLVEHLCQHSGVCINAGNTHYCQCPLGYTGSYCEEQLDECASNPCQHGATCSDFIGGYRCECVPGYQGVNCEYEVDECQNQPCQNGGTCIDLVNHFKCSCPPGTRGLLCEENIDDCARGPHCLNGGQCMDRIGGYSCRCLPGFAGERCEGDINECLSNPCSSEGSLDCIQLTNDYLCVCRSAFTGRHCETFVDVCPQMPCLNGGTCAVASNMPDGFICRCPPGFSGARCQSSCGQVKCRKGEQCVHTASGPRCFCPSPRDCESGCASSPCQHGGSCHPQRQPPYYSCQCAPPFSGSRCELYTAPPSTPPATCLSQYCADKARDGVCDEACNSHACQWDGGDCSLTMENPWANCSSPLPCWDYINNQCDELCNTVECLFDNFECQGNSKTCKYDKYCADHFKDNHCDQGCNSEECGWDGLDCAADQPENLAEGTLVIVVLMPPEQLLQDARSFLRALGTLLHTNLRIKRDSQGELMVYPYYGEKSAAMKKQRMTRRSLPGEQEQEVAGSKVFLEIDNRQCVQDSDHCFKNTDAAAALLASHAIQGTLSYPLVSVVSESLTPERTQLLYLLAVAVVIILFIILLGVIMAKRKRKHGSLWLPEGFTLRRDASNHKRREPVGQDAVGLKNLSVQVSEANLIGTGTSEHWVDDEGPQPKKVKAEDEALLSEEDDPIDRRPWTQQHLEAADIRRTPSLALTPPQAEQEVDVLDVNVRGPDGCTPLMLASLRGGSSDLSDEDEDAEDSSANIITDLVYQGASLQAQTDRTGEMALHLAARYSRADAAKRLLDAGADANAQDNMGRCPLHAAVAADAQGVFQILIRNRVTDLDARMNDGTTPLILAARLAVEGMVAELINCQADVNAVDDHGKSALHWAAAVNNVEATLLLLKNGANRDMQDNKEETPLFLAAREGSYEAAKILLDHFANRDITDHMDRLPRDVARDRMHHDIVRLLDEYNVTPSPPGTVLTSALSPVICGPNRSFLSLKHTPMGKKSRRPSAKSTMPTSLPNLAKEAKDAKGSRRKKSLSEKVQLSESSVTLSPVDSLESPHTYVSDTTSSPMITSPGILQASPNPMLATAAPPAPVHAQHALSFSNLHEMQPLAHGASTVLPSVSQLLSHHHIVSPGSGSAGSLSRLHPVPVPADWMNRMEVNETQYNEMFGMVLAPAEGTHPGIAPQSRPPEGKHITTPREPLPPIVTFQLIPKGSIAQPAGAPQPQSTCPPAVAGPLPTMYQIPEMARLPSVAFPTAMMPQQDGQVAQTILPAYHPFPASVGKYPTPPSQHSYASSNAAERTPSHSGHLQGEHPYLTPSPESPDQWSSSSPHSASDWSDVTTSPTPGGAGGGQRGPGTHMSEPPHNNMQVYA
Neurogenic locus notch homolog protein 3 (Homo sapiens), sequence (Q9UM47 whole entry, looked up): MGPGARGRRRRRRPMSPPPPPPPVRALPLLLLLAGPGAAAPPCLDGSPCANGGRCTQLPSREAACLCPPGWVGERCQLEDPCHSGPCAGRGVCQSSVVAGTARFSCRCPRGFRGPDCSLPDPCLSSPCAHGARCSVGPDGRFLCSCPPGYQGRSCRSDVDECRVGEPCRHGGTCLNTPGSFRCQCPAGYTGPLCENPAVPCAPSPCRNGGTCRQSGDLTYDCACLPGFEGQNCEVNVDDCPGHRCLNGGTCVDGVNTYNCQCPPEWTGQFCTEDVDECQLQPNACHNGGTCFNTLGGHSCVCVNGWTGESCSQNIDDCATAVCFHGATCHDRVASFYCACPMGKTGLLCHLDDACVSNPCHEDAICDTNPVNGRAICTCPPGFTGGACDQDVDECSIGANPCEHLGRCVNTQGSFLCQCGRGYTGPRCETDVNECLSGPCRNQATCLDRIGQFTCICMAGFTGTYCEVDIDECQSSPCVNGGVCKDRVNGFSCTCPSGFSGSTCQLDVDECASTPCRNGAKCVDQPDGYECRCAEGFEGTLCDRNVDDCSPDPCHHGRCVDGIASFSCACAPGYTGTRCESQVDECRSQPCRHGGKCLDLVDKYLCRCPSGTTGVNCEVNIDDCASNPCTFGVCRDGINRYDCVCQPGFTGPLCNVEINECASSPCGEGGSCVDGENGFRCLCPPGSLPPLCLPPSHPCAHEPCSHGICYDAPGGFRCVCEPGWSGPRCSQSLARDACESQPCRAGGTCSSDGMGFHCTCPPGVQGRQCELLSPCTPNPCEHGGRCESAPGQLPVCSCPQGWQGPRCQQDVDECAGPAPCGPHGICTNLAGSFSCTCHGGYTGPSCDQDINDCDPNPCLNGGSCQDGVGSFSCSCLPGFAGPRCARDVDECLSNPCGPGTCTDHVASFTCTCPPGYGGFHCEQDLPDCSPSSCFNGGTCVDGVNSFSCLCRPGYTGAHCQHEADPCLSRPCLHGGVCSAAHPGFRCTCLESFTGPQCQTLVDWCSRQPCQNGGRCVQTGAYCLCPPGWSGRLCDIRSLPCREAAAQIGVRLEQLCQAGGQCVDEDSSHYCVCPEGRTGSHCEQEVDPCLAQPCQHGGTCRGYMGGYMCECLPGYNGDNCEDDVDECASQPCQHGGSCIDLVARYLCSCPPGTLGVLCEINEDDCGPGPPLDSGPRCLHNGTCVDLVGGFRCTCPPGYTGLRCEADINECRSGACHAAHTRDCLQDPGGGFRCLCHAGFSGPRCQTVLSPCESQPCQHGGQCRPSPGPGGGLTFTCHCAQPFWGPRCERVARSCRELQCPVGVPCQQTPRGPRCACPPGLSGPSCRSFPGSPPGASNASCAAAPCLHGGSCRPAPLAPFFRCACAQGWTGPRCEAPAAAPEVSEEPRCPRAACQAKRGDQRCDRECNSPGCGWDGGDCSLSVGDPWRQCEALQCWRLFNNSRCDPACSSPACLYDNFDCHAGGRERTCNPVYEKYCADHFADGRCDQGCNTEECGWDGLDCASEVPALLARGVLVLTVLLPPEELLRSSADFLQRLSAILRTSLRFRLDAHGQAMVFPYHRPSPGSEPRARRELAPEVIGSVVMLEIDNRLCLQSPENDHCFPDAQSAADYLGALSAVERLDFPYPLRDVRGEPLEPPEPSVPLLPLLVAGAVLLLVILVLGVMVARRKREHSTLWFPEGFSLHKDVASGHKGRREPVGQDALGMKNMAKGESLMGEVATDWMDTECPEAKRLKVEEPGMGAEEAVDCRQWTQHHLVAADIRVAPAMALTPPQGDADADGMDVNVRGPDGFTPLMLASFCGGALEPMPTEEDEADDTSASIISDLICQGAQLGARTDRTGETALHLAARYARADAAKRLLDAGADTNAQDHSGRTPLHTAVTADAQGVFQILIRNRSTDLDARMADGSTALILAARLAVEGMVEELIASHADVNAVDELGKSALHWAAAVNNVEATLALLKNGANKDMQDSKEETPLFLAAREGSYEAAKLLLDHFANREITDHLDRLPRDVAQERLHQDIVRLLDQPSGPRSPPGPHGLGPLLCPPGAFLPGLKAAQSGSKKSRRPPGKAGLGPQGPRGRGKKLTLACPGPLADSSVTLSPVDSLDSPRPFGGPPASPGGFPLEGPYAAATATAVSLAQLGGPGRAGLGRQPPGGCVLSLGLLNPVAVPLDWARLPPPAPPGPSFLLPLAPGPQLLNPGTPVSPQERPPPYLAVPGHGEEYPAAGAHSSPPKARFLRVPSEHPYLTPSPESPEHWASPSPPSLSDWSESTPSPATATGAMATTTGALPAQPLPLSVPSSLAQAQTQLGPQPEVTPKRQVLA

| Structure (SMILES) | composite z-score [1] | composite z-score [2] | composite z-score [3] | composite z-score [4] | composite z-score [5] | composite z-score [6] | composite z-score [7] | z-score [8] | composite z-score [9] | composite z-score [10] | composite z-score [11] | z-score [12] | z-score [13] | z-score [14] | composite z-score [15] | z-score [16] | composite z-score [17] | composite z-score [18] | composite z-score [19] | composite z-score [20] |
| --- | --- | --- | --- | --- | --- | --- | --- | --- | --- | --- | --- | --- | --- | --- | --- | --- | --- | --- | --- | --- |
| COCCCN1C(=O)[C@@]2(Cc3ccccc31)c1ccccc1C(=O)N(Cc1ccccc1C(F)(F)F)[C@H]2c1ccc(CO)cc1 | -0.774 | 0.356 | -0.123 | -0.179 | -0.16 | -0.0485 | 0.848 | -0.0864 (inactive) | 0.222 | -0.526 | 0.979 | 1.19 (inactive) | 0.339 (inactive) | -1.41 (inactive) | 2.51 | -0.253 (inactive) | -0.143 | 0.992 | 0.627 | -0.121 |
| COC(=O)[C@@]1(Cc2ccc(F)cc2)[C@H]2c3cc(C(=O)N4CCCC4)n(Cc4ccc(C)o4)c3C[C@H]2CN1C(=O)c1ccccc1 | 0.285 | 0.145 | 0.157 | 0.883 | 1.53 | 0.714 | 1.14 | 1.62 (inactive) | 1.29 | 0.2 | 0.812 | -0.849 (inactive) | -0.0545 (inactive) | 0.0836 (inactive) | 2.88 | -0.673 (inactive) | 0.381 | 1.2 | 0.556 | 0.277 |
| O=C1c2ccccc2[C@](Cc2ccccc2I)(C(=O)NC2CC2)[C@H](c2ccc(CO)cc2)N1C1CCCCC1 | -0.0129 | 0.677 | -0.0989 | 0.418 | 1.48 | 1.62 | 1.41 | -4.4 (inactive) | 1.37 | -0.926 | 1.56 | 1.13 (inactive) | 0.525 (inactive) | 2.36 (inactive) | 2.38 | 0.257 (inactive) | -0.224 | 0.62 | 1.05 | -0.36 |
| C=C(COC)/C(=C/C[C@H](OC(=O)c1ccncc1)c1ccc(OCCO)cc1)c1cnc2ccccc2c1 | -0.219 | 0.833 | 0.0485 | 0.97 | 1.57 | 1.4 | 1.14 | 1.87 (inactive) | 1.14 | 0.12 | 1.53 | -0.922 (inactive) | -1.39 (inactive) | 0.0294 (inactive) | 3.13 | -0.124 (inactive) | -0.0094 | 1.39 | 1.05 | 0.0176 |
| COc1cc(OC)c(C(O)C2C=CC3C(=O)NC(=O)C3N2Nc2ccc(Cl)cc2Cl)cc1Br (stereo not given) | 0.379 | -0.0156 | 0.19 | 0.141 | 1.61 | 1.9 | 1.11 | 0.809 (inactive) | 1.58 | -0.199 | 0.743 | -18.8 (active) | 0.109 (inactive) | -0.55 (inactive) | 3.34 | -1.99 (inactive) | 0.277 | -0.48 | 0.541 | 0.0009 |
